Measured values: ChEMBL document CHEMBL4808148, “HDAC6 screening dataset using tau-based substrate in an enzymatic assay yields selective inhibitors and activators” (2021)
Screen size: about 5,600 compounds; about 390 (7%) showed an effect of 50% or more. Only a selection was taken, and strong results are over-represented in it overall.

Key:
[1] = biological target: T1, Protein deacetylase HDAC6 (Homo sapiens) (UniProt Q9UBN7); settings: at 10 µM
T1 sequence (whole entry): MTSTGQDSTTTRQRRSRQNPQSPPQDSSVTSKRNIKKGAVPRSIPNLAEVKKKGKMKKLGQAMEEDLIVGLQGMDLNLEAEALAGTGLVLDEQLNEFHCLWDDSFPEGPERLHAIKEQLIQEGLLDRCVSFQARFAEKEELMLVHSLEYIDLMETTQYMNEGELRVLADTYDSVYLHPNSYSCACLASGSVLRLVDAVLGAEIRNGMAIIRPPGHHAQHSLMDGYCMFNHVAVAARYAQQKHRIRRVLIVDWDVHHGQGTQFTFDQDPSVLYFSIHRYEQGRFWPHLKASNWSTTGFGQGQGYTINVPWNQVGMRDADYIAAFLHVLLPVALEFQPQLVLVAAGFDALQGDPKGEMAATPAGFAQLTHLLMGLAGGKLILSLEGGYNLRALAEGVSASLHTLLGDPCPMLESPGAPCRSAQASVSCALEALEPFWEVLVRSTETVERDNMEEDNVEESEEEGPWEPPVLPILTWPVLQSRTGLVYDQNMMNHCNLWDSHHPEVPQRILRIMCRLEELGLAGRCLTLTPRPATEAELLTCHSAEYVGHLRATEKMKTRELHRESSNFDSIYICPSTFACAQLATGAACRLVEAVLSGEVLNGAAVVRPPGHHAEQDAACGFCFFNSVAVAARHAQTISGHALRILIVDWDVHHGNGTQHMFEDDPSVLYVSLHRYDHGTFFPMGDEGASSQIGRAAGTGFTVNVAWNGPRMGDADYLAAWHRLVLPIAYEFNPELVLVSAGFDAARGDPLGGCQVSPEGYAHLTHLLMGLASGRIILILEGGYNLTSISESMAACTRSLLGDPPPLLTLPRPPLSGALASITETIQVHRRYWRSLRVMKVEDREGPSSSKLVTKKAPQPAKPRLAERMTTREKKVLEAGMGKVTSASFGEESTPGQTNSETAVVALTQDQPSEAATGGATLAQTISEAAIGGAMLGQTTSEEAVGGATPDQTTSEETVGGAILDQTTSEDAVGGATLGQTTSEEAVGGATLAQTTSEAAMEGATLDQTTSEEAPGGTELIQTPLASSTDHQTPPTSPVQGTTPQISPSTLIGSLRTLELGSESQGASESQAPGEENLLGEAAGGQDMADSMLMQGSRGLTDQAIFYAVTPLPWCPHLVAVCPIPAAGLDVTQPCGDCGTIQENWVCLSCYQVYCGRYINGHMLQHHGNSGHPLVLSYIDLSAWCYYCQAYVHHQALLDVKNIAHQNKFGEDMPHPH

[2] = biological target: Protein deacetylase HDAC6 (Homo sapiens) (UniProt Q9UBN7); settings: at 10 µM; remark: listed apart in the source

Nc1nc(NC[C@H]2CC[C@H](CNS(=O)(=O)c3cccc4ccccc34)CC2)nc2ccccc12
inhibition [1]: 9.28%

COc1ccc(/C=C/C(=O)O)cc1
inhibition [1]: -4.93%

COc1cc(C)c2c(Oc3cccc(C(F)(F)F)c3)c(OC)cc(NC(C)CCCN)c2n1 (stereo not drawn)
inhibition [1]: 19.9%

N#Cc1c(N)nc(SCc2ncc[nH]2)c(C#N)c1-c1ccc(O)cc1
inhibition [1]: 54.7%

O=C(O)c1cc(O)c2c(c1)[C@@H]([C@H]1c3cc(C(=O)O)cc(O)c3C(=O)c3c(O[C@H]4O[C@H](CO)[C@@H](O)[C@H](O)[C@H]4O)cccc31)c1cccc(O[C@H]3O[C@H](CO)[C@@H](O)[C@H](O)[C@H]3O)c1C2=O
inhibition [1]: 17.7%

O=C(O)C[C@H]1CC[C@H](c2ccc(-c3ccc(Nc4ccc(C(F)(F)F)nc4)cn3)cc2)CC1
inhibition [1]: 17.5%

COc1cc(CN(CCN)C(=O)c2cccs2)ccc1OCc1ccccc1
inhibition [1]: -2.87%

O=C(NO)c1ccc2[nH]c(=O)c(CCCc3ccccc3)nc2c1
inhibition [1]: 99.2%

Clc1ccc(N/N=C(\c2ccccc2)c2ccccn2)nc1
inhibition [1]: 25.9%

CC(C)COc1ccc(CNC(=O)N(Cc2ccc(F)cc2)C2CCN(C)CC2)cc1
inhibition [1]: -8.99%

C[C@H](N)[C@H](O)c1cccc(O)c1
inhibition [1]: 1.85%

COc1cc(C=O)ccc1O
inhibition [1]: -4.44%

Cc1cc(-c2ccc3c(c2)CC[C@H]3N2CC3(CCN(C(=O)Cc4cn5cc(C)sc5n4)CC3)C2)ncn1
inhibition [1]: 0.83%

CCCCOC(=O)c1ccc(O)cc1
inhibition [1]: 86.8%

COc1c2occc2c(OC)c2c(=O)cc(C)oc12
inhibition [1]: -5.99%

C=C1NC[C@H](O)[C@@H](C(=O)O)N1
inhibition [1]: -0.94%

CNCc1ccc(C)c(NC(=O)c2ccc(Nc3nc(-c4ccccc4)c4ccccc4n3)cc2)c1
inhibition [1]: -7.66%

c1ccc(-c2nc(CN3CCN(c4ncccn4)CC3)c[nH]2)cc1
inhibition [1]: -4.48%

COc1ccc(CC(=O)NC(N/C(=N/C#N)Nc2cccc3ncccc23)C(C)(C)C)cc1OC (stereo not drawn)
inhibition [1]: 17.5%

CC(C)=CCC/C(C)=C/CC/C(C)=C/CC[C@]1(C)CCc2cc(O)cc(C)c2O1
inhibition [1]: -4.35%

C=C[C@@](C)(/C=C/c1ccc(O)cc1)CCC=C(C)C
inhibition [1]: 38.3%

O=C(Nc1cc(-c2ccccc2)nn1-c1ccccc1F)c1ccc([N+](=O)[O-])cc1
inhibition [1]: 73.6%

CCOc1ccc2nc(S(N)(=O)=O)sc2c1
inhibition [1]: 25.8%

CCOc1cccc(NC(=O)c2ccc(N3CCCC3)c(C(F)(F)F)c2)c1
inhibition [1]: 69.4%

COc1ccc(-c2cc(=O)c3c(O)cc(O[C@@H]4O[C@H](CO[C@@H]5O[C@@H](C)[C@H](O)[C@@H](O)[C@H]5O)[C@@H](O)[C@H](O)[C@H]4O)cc3o2)cc1O
inhibition [1]: 30.2%

COc1cc(Br)c(Nc2nc(-c3c(C)nc4ncccn34)cs2)c(Br)c1
inhibition [1]: -6.53%

CN1CCCC(CC2c3ccccc3Sc3ccccc32)C1 (stereo not drawn)
inhibition [1]: 34.4%

Cc1nc2ccc(NC(=O)Nc3ccnc4cccnc34)cc2o1
inhibition [1]: 76%

O=C(COc1ccc(C(=O)c2ccccc2)cc1)NC1CCN(Cc2ccccc2)CC1
inhibition [1]: -4.58%

CC(C)(C)c1ccc(CN(Cc2cccc(OCC(=O)O)c2)S(=O)(=O)c2cccnc2)cc1
inhibition [1]: 3.1%

Cc1nc(Nc2ncc(C(=O)Nc3c(C)cccc3Cl)s2)cc(N2CCN(CCO)CC2)n1
inhibition [1]: 21.2%

COc1ccc(-c2csc(NC(=O)[C@H]3CCCCN3S(=O)(=O)c3ccc(C)cc3)n2)cc1
inhibition [1]: 0.15%

CC1CCC(NC(=O)N(CCCl)N=O)CC1 (stereo not drawn)
inhibition [1]: 48.2%

Fc1ccc(Cn2c(NC3CCNCC3)nc3ccccc32)cc1
inhibition [1]: 6.44%

BISMUTH SUBCITRATE POTASSIUM, CHEMBL1201186
inhibition [2]: 16.3%

Cc1ccc(N2CCN(CCC3NC(=O)c4ccccc43)CC2)cc1C (stereo not drawn)
inhibition [1]: 0.62%

Cc1cc(NC(=O)Nc2ccc(N(C)C)cc2)c2cc(F)cc(F)c2n1
inhibition [1]: 9.39%

CCCCn1ccc(N2CCC(c3ccccc3)CC2)c(Cl)c1=O
inhibition [1]: 59.9%

O=C(O)CNC(=O)c1ccccc1
inhibition [1]: 17.6%

CC(=O)OCC(=O)[C@@]1(O)CC[C@H]2[C@@H]3CCC4=CC(=O)C=C[C@]4(C)[C@@]3(F)[C@@H](O)C[C@@]21C
inhibition [1]: 39.3%

Cc1ccc(Nc2ncc3c(n2)N(C)C(=O)N(c2cc(NC(=O)c4cccc(C(F)(F)F)c4)ccc2C)C3)cn1
inhibition [1]: 2.43%

CCOc1nc2cccc(C(=O)O)c2n1Cc1ccc(-c2ccccc2-c2nnn[nH]2)cc1
inhibition [1]: -9.37%

Cc1c(Cl)cccc1Nc1ccccc1C(=O)O
inhibition [1]: 32.3%

COc1cc(Nc2nc3ccccc3nc2NS(=O)(=O)c2ccc(NC(=O)c3ccc(C)c(OC)c3)cc2)cc(OC)c1
inhibition [1]: 17.4%

COc1ccc2[nH]c3c(-c4cccc5ccccc45)nccc3c2c1
inhibition [1]: 9.67%

Cn1nccc1Nc1nccc(-c2ccn([C@H](CO)c3ccc(Cl)c(F)c3)c(=O)c2)n1
inhibition [1]: 26.5%

O=C(NC1CCNCC1)c1n[nH]cc1NC(=O)c1c(Cl)cccc1Cl
inhibition [1]: 42.4%

Cc1nc(C)c(C)nc1C
inhibition [1]: -3.53%

CN(C)c1ccc(/C=C2\C(=O)Nc3ccccc32)cc1
inhibition [1]: 101%

NCCNc1ccc(NCCN)c2c1C(=O)c1ccncc1C2=O
inhibition [1]: 98.7%

COC(=O)Nc1ccc(-c2nc(N3CCOCC3)c3cnn(C4CCN(Cc5cccnc5)CC4)c3n2)cc1
inhibition [1]: -1.91%

CC(=O)Oc1ccccc1C(=O)Oc1ccccc1C(=O)O
inhibition [1]: 41%

CCOc1ccccc1OCC1CNCCO1 (stereo not drawn)
inhibition [1]: -0.93%

CC(O)C(N)C(=O)O (stereo not drawn)
inhibition [1]: 8.96%

CN1CCN(C2=Cc3ccccc3Oc3ccc(Cl)cc32)CC1
inhibition [1]: 2.47%

O=C(O)C(O)Cc1ccc(O)c(O)c1 (stereo not drawn)
inhibition [1]: 15.4%

Cc1noc2c1-c1ccccc1C(c1ccc(Cl)cc1)=N[C@H]2CC(N)=O
inhibition [1]: 43.6%

Cc1cnc(-c2cnc(NCCNc3ccc(C#N)cn3)nc2-c2ccc(Cl)cc2Cl)[nH]1
inhibition [1]: 3.11%

CCCc1nc2c(C)cc(-c3nc4ccccc4n3C)cc2n1Cc1ccc(-c2ccccc2C(=O)O)cc1
inhibition [1]: 65%

N/C(=N\C(=O)c1nc(Cl)c(N)nc1N)NCc1ccccc1
inhibition [1]: 25.2%

COc1cc(C(=O)O)ccc1NC(=O)[C@@H]1N[C@@H](CC(C)(C)C)[C@](C#N)(c2ccc(Cl)cc2F)[C@H]1c1cccc(Cl)c1F
inhibition [1]: 11.2%

CCC(=O)c1ccc(O)cc1
inhibition [1]: 7.92%

C[C@@H](c1nc(-c2ccc(C#N)cc2)cs1)[C@](O)(Cn1cncn1)c1ccc(F)cc1F
inhibition [1]: 13.6%

Cc1sc2c(c1C)C(c1ccc(Cl)cc1)=N[C@@H](CC(=O)Nc1ccc(OCCOCCOCCOCCNc3cccc4c3C(=O)N(C3CCC(=O)NC3=O)C4=O)cc1)c1nnc(C)n1-2 (stereo partly drawn)
inhibition [1]: 9.19%

O=C(/C=C/c1cccc(S(=O)(=O)Nc2ccccc2)c1)NO
inhibition [1]: 102%

Cc1cccc(C#Cc2ccccc2)n1
inhibition [1]: 101%

COc1cc(NC(=O)c2ccc(-c3ccc(Cl)cc3)o2)cc(OC)c1
inhibition [1]: 1.11%

CC[C@H](C)[C@H](N)C(=O)O
inhibition [1]: 9.28%

CCN(CC)c1ccc(C(=C2C=CC(=[N+](CC)CC)C=C2)c2ccccc2)cc1
inhibition [1]: 101%

Nc1ccc(C(=O)Oc2ccccc2)c(O)c1
inhibition [1]: 108%

CC[N+](C)(CC)CCOC(=O)C(O)(c1ccccc1)C1CCCCC1 (stereo not drawn)
inhibition [1]: -2.19%

C/C(O)=C(\C#N)C(=O)Nc1ccc(C(F)(F)F)cc1
inhibition [1]: 58%

COc1ccccc1S(=O)(=O)Nc1ccc2c(c1)CN(C)C(=O)N2
inhibition [1]: -9.44%

O[C@@H]1[C@H](O)[C@@H](CCl)O[C@H]1n1cnc2c(NC3CC4CCC3C4)ncnc21 (mixture of isomers)
inhibition [1]: 17.3%

CC12CCC(C(=O)N(CCCCN3CCN(c4ccccn4)CC3)C1=O)C2(C)C (stereo not drawn)
inhibition [1]: 4.93%

CC1(C)C(=O)N=C2C1=C(O)C(=O)c1ccccc12
inhibition [1]: 24.8%

N[C@H]1CCN(O)C1=O
inhibition [1]: -4.15%

CCOc1ccc(-c2nc(-c3cccc4c3CCC4NCCO)no2)cc1OCC (stereo not drawn)
inhibition [1]: 26.2%

Cc1cc(Cn2cnc3c2C[C@@H](C(=O)O)N(C(=O)C(c2ccccc2)c2ccccc2)C3)ccc1N(C)C
inhibition [1]: 17.5%

FC(F)(F)c1ccccc1-c1cc(C(F)(F)F)c2[nH]c(C3=NOC4(CCCCC4)C3)nc2c1
inhibition [1]: -8.26%

Oc1nc(O)c2cn[nH]c2n1
inhibition [1]: 9.68%

Cc1cc(Cn2nnc3c(-c4ccco4)nc(N)nc32)ccc1N
inhibition [1]: -1.08%

COc1cc2nc(N3CCC(N4CCCCC4)CC3)nc(NC3CCCCCC3)c2cc1OC
inhibition [1]: 0.07%

COc1ccc(-c2cc(=O)c3c(O)cc(O)cc3o2)cc1O
inhibition [1]: 92.8%

N=C(N)NN=C1C=CC(=NNC(N)=S)C=C1
inhibition [1]: 8.3%

Cc1ccc2c(c1)C(=O)C1(O)CCN(c3ccccc3)C1=N2 (racemic)
inhibition [1]: 1.13%

C=C[C@@H]1C[C@]1(NC(=O)[C@@H]1C[C@@H]2CN1C(=O)[C@H](C(C)(C)C)NC(=O)O[C@@H]1C[C@H]1CCCCCc1nc3ccc(OC)cc3nc1O2)C(=O)NS(=O)(=O)C1CC1
inhibition [1]: 0.36%

Nc1nc(-c2nn(Cc3ccccc3F)c3ncccc23)ncc1C1CC1
inhibition [1]: 34.9%

CN1CCN(CCCN2c3ccccc3Sc3ccc(S(=O)(=O)N(C)C)cc32)CC1
inhibition [1]: -2.89%

CCC/C=C1\OC(=O)C2=C1CCC=C2
inhibition [1]: 39.5%

COc1ccc(C(=O)c2ccc(C)cc2)c(O)c1
inhibition [1]: 50.7%

Cc1cn(C[C@H](N)C(=O)O)c(=O)n(Cc2ccsc2C(=O)O)c1=O
inhibition [1]: 14.3%

O=c1c(O)c(-c2cc(O)c(O)c(O)c2)oc2cc(O)cc(O)c12
inhibition [1]: 100%

O=C(Nc1ccccc1)N1CCC(Cc2cnc3ccccc3c2)CC1
inhibition [1]: 27.7%

O=C(Nc1cnn2ccc(N3CCC[C@@H]3c3cc(F)ccc3F)nc12)N1CC[C@H](O)C1
inhibition [1]: 28.9%

C/N=c1/nc(-c2ccccc2)n(-c2ccccc2)s1
inhibition [1]: 83.4%

CN1CCCN=C1/C=C/c1cccc(O)c1
inhibition [1]: 74.1%

c1ccc(NCc2ccc(CNc3ccccn3)cc2)nc1
inhibition [1]: -9.35%
